Laboratory results from article PMC5540273 (PLoS ONE, 2017).
Where two headings read alike, the source gives them in different places.

Experiments:
STK16 = details: concentration: 1 μM, replicates: in singlicate; n = 1
STK33 = details: concentration: 1 μM, replicates: in singlicate; n = 1
STK35 = details: concentration: 1 μM, replicates: in singlicate; n = 1
STK36 = details: concentration: 1 μM, replicates: in singlicate; n = 1
STK39 = details: concentration: 1 μM, replicates: in singlicate; n = 1
SYK = details: concentration: 1 μM, replicates: in singlicate; n = 1
SgK110 = details: concentration: 1 μM, replicates: in singlicate; n = 1
TAK1 = tested on: T1, TAK1; details: concentration: 1 μM, replicates: in singlicate; n = 1
T1 construct: gene MAP3K7

TAOK1 = details: concentration: 1 μM, replicates: in singlicate; n = 1
TAOK2 = details: concentration: 1 μM, replicates: in singlicate; n = 1
TAOK3 = details: concentration: 1 μM, replicates: in singlicate; n = 1
TBK1 = details: concentration: 1 μM, replicates: in singlicate; n = 1
TEC = details: concentration: 1 μM, replicates: in singlicate; n = 1
TESK1 = details: concentration: 1 μM, replicates: in singlicate; n = 1
TGFBR1 = details: n = 1
TGFBR2 = details: concentration: 1 μM, replicates: in singlicate; n = 1
TIE1 = details: concentration: 1 μM, replicates: in singlicate; n = 1
TIE2 = tested on: T2, TIE2; details: concentration: 1 μM, replicates: in singlicate; n = 1
T2 construct: gene TEK

TLK1 = details: concentration: 1 μM, replicates: in singlicate; n = 1
TLK2 = details: concentration: 1 μM, replicates: in singlicate; n = 1
[1] = concentration: 1 μM, replicates: in singlicate
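Also: KINOMEscan kinase panel screen.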

Fc1cc(Cl)ccc1Nc1ccnc2cc(-c3ccc(CN4CCCCC4)o3)ccc12 [GW560116]
%Inh (STK16): 1% | %Inh (STK33): 0% | %Inh (STK35): 0% | %Inh (STK36): 0% | %Inh (STK39): 0% | %Inh (SYK): 0% | %Inh (SgK110): 0% | %Inh (TAK1): 0% | %Inh (TAOK1): 0% | %Inh (TAOK2): 0% | %Inh (TAOK3): 0% | %Inh (TBK1): 14% | %Inh (TEC): 5% | %Inh (TESK1): 19% | %Inh (TGFBR1; [1]): 0% | %Inh (TGFBR2): 0% | %Inh (TIE1): 0% | %Inh (TIE2): 0% | %Inh (TLK1): 0% | %Inh (TLK2): 0%

Cc1cccc(-c2nc(Nc3ccncc3)c3ccccc3n2)n1 [GW855857]
%Inh (STK16): 7% | %Inh (STK33): 2% | %Inh (STK35): 0% | %Inh (STK36): 5% | %Inh (STK39): 0% | %Inh (SYK): 14% | %Inh (SgK110): 0% | %Inh (TAK1): 0% | %Inh (TAOK1): 0% | %Inh (TAOK2): 17% | %Inh (TAOK3): 0% | %Inh (TBK1): 41% | %Inh (TEC): 10% | %Inh (TESK1): 14% | %Inh (TGFBR2): 95.7% | %Inh (TIE1): 20% | %Inh (TIE2): 27% | %Inh (TLK1): 0% | %Inh (TLK2): 0%

Cc1c(Cn2ccn3c(=O)cc(N4CCOCC4)nc23)cccc1C(F)(F)F [GSK2289044]
%Inh (STK16): 13% | %Inh (STK33): 0% | %Inh (STK35): 0% | %Inh (STK36): 19% | %Inh (STK39): 13% | %Inh (SYK): 15% | %Inh (SgK110): 0% | %Inh (TAK1): 0% | %Inh (TAOK1): 0% | %Inh (TAOK2): 0% | %Inh (TAOK3): 0% | %Inh (TBK1): 7% | %Inh (TEC): 0% | %Inh (TESK1): 17% | %Inh (TGFBR1; [1]): 0% | %Inh (TGFBR2): 0% | %Inh (TIE1): 10% | %Inh (TIE2): 0% | %Inh (TLK1): 0% | %Inh (TLK2): 0%

Cc1cccc(-c2nc(Nc3cccc(C(N)=O)c3)c3ccccc3n2)n1 [GW876019]
%Inh (STK16): 0% | %Inh (STK33): 29% | %Inh (STK35): 0% | %Inh (STK36): 0% | %Inh (STK39): 0% | %Inh (SYK): 14% | %Inh (SgK110): 41% | %Inh (TAK1): 0% | %Inh (TAOK1): 0% | %Inh (TAOK2): 30% | %Inh (TAOK3): 0% | %Inh (TBK1): 40% | %Inh (TEC): 2% | %Inh (TESK1): 0% | %Inh (TGFBR2): 15% | %Inh (TIE1): 0% | %Inh (TIE2): 41% | %Inh (TLK1): 0% | %Inh (TLK2): 4%

O=C(Nc1n[nH]c2cc(-c3cccc(F)c3F)ccc12)C1CC1 [SB-733894]
%Inh (STK16): 12% | %Inh (STK33): 0% | %Inh (STK35): 0% | %Inh (STK36): 9% | %Inh (STK39): 0% | %Inh (SYK): 0% | %Inh (SgK110): 17% | %Inh (TAK1): 48% | %Inh (TAOK1): 23% | %Inh (TAOK2): 0% | %Inh (TAOK3): 16% | %Inh (TBK1): 18% | %Inh (TEC): 4% | %Inh (TESK1): 8% | %Inh (TGFBR1; [1]): 1% | %Inh (TGFBR2): 14% | %Inh (TIE1): 0% | %Inh (TIE2): 17% | %Inh (TLK1): 0% | %Inh (TLK2): 5%

Fc1cc(Cl)ccc1Nc1ccnc2cc(I)ccc12 [GW551191]
%Inh (STK16): 9% | %Inh (STK33): 0% | %Inh (STK35): 57% | %Inh (STK36): 0% | %Inh (STK39): 15% | %Inh (SYK): 0% | %Inh (SgK110): 4% | %Inh (TAK1): 0% | %Inh (TAOK1): 0% | %Inh (TAOK2): 0% | %Inh (TAOK3): 0% | %Inh (TBK1): 11% | %Inh (TEC): 22% | %Inh (TESK1): 12% | %Inh (TGFBR1; [1]): 17% | %Inh (TGFBR2): 50% | %Inh (TIE1): 0% | %Inh (TIE2): 0% | %Inh (TLK1): 21% | %Inh (TLK2): 0%

COc1ccc2nc(-c3cccc(C)n3)nc(Nc3ccncc3)c2c1 [GSK204919]
%Inh (STK16): 1% | %Inh (STK33): 0% | %Inh (STK35): 5% | %Inh (STK36): 0% | %Inh (STK39): 7% | %Inh (SYK): 10% | %Inh (SgK110): 2% | %Inh (TAK1): 0% | %Inh (TAOK1): 0% | %Inh (TAOK2): 0% | %Inh (TAOK3): 0% | %Inh (TBK1): 3% | %Inh (TEC): 8% | %Inh (TESK1): 26% | %Inh (TGFBR2): 10% | %Inh (TIE1): 9% | %Inh (TIE2): 0% | %Inh (TLK1): 0% | %Inh (TLK2): 0%

COc1cccc(-c2cc(-c3c[nH]nc3-c3ccccn3)ccn2)c1 [GW680338]
%Inh (STK16): 8% | %Inh (STK33): 0% | %Inh (STK35): 0% | %Inh (STK36): 25% | %Inh (STK39): 13% | %Inh (SYK): 17% | %Inh (SgK110): 17% | %Inh (TAK1): 0% | %Inh (TAOK1): 0% | %Inh (TAOK2): 0% | %Inh (TAOK3): 0% | %Inh (TBK1): 0% | %Inh (TEC): 0% | %Inh (TESK1): 15% | %Inh (TGFBR1; 1 µM): 54% | %Inh (TGFBR2): 32% | %Inh (TIE1): 0% | %Inh (TIE2): 0% | %Inh (TLK1): 0% | %Inh (TLK2): 0%

Cc1ccc(-c2cc(-c3c[nH]nc3-c3ccccn3)ccn2)cc1 [GW684088]
%Inh (STK16): 28% | %Inh (STK33): 0% | %Inh (STK35): 0% | %Inh (STK36): 23% | %Inh (STK39): 0% | %Inh (SYK): 21% | %Inh (SgK110): 2% | %Inh (TAK1): 15% | %Inh (TAOK1): 0% | %Inh (TAOK2): 0% | %Inh (TAOK3): 0% | %Inh (TBK1): 26% | %Inh (TEC): 0% | %Inh (TESK1): 0% | %Inh (TGFBR1; 1 µM): 89% | %Inh (TGFBR2): 77% | %Inh (TIE1): 0% | %Inh (TIE2): 13% | %Inh (TLK1): 24% | %Inh (TLK2): 10%
